The values below come from article PMC5540273 (PLoS ONE, 2017).

Some test systems named below: STK36; STK39; SYK; SgK110; TAOK1; TAOK2; TAOK3; TBK1; TEC; TESK1; TGFBR1; TGFBR2; TIE1; TLK1; TLK2; TNIK; TNK1; TNK2.
Conditions in all cases: concentration: 1 μM, replicates: in singlicate; n = 1
The test system of a further assay is T1, TAK1.
T1 construct: gene MAP3K7

The subject of another assay is T2, TIE2.
T2 construct: gene TEK

The structures appear in SMILES notation.
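Also: KINOMEscan kinase panel screen.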

For the compound `CCn1cnc2c(NCc3ccccc3)ncnc21` [SKF-96418], the “%Inh” value was determined as 0% with STK36; 16% with STK39; 0% with SYK; 0% in the assay on SgK110; 0% in the assay on TAK1; 0% in the assay on TAOK1. In addition, the “%Inh” value is on record as 27% with TAOK2; 0% with TAOK3; 17% with TBK1; 0% in the assay with TEC; 15% in the assay on TESK1; 25% with TGFBR1. The “%Inh” value in the assay on TGFBR2 is 0%; in the assay on TIE1, 0%; in the assay on TIE2, 0%; in the assay on TLK1 it was 0%; in the assay on TLK2, 1%; in the assay on TNIK it was 0%. Further, the “%Inh” value in the assay with TNK1 stood at 2%; in the assay with TNK2, 0%.

Regarding `COc1ccc(NC(=O)c2ccoc2)cc1-c1ccc(C(=O)NCC2CC2)cc1` [GW810437], the “%Inh” value amounted to 0% with STK36; 10% in the assay on STK39; 12% in the assay on SYK; 36% in the assay on SgK110; 18% in the assay with TAK1; 23% in the assay on TAOK1. The “%Inh” value in the assay on TAOK2 turned out to be 24%; with TAOK3, 15%; in the assay on TBK1 it was 8%; in the assay on TEC it was 0%; in the assay with TESK1, 6%; in the assay on TGFBR1, 37%. The “%Inh” value was 0% in the assay with TGFBR2; 0% in the assay on TIE1; 5% in the assay with TIE2; 2% with TLK1; 12% with TLK2; 21% in the assay on TNIK. Besides, the figures for the “%Inh” value with TNK1 and in the assay on TNK2 were 16% and 0%, respectively.

With `CC(C)NCC(Cc1ccccc1)NC(=O)c1cc(Br)c(-c2ccnc3[nH]ccc23)s1.Cl.Cl` (centres unmarked) [GSK1383281], the “%Inh” value in the assay with STK36 amounted to 0%; in the assay on STK39, 0%; with SYK, 0%; in the assay on SgK110, 73%; in the assay on TAK1 it was 0%; with TAOK1, 41%. Further, the “%Inh” value in the assay with TAOK2 turned out to be 0%; in the assay with TAOK3, 0%; with TBK1, 20%; in the assay on TEC, 0%; with TESK1, 47%; in the assay with TGFBR1, 1%. Besides, the “%Inh” value amounted to 0% with TGFBR2; 69% with TIE1; 0% in the assay on TIE2; 8% with TLK1; 13% in the assay on TLK2; 5% with TNIK. For the same compound, the “%Inh” value in the assay with TNK1 and in the assay on TNK2 was 0% each time.

`COc1cccc(NC(=O)NCCNc2ccnc(Nc3ccc(F)cc3)n2)c1` [GSK1379879]: the “%Inh” value with STK36 is recorded as 0%; in the assay on STK39, 1%; with SYK it was 20%; in the assay with SgK110, 0%; in the assay with TAK1 it was 0%; in the assay on TAOK1 it was 0%. The “%Inh” value is 0% in the assay on TAOK2; 0% in the assay with TAOK3; 13% with TBK1; 0% in the assay with TEC; 40% in the assay with TESK1; 26% in the assay with TGFBR1. The “%Inh” value is 0% in the assay with TGFBR2; 1% with TIE1; 0% in the assay on TIE2; 0% in the assay with TLK1; 0% in the assay on TLK2; 0% with TNIK. The “%Inh” value with TNK1 is recorded as 0%; in the assay with TNK2, 9%.

Turning to `CN(C)CCOc1ccc(-c2cc(-c3ccc(Cl)c(O)c3)c(-c3ccncc3)[nH]2)cc1.Cl.Cl` [SB-684387], the “%Inh” value in the assay with STK36 was determined as 63%; in the assay with STK39, 33%; with SYK, 2%; in the assay on SgK110, 0%; in the assay with TAK1, 32%; in the assay with TAOK1 it was 0%. Moreover, the “%Inh” value in the assay with TAOK2 is recorded as 1%; with TAOK3 it was 0%; with TBK1, 28%; in the assay on TEC, 0%; with TESK1, 19%; in the assay with TGFBR1 it was 54%. The “%Inh” value in the assay with TGFBR2 amounted to 75%; in the assay on TIE1 it was 4%; with TIE2, 39%; in the assay on TLK1 it was 16%; in the assay on TLK2, 7%; in the assay on TNIK it was 33%. Moreover, the entries for the “%Inh” value with TNK1 and with TNK2 were 28% and 15%, respectively.

`COc1cccc(-c2nc(-c3ccccc3)[nH]c2-c2ccncc2)c1` [SB-610250]: the “%Inh” value in the assay on STK36 turned out to be 30%; in the assay with STK39, 19%; with SYK it was 23%; in the assay with SgK110, 20%; in the assay with TAK1 it was 0%; with TAOK1, 0%. Also, the “%Inh” value in the assay with TAOK2 amounted to 0%; in the assay on TAOK3 it was 0%; in the assay with TBK1 it was 0%; in the assay on TEC, 4%; with TESK1, 22%; in the assay on TGFBR1, 17%. For the same compound, the “%Inh” value with TGFBR2 is listed as 5%; in the assay on TIE1, 0%; in the assay with TIE2 it was 0%; in the assay with TLK1 it was 0%; in the assay on TLK2, 0%; in the assay on TNIK, 0%. The “%Inh” value in the assay with TNK1 is on record as 0%; in the assay with TNK2 it was 8%.

Regarding `CN(c1ccc(F)c(NC(=O)c2cccc(OC(C)(C)C#N)c2Cl)c1)c1ccc2nc(NC(=O)C3CC3)sc2n1`, the “%Inh” value worked out at 3% in the assay with STK36; 12% in the assay with STK39; 0% with SYK; 0% with SgK110; 19% in the assay on TAK1; 49% with TAOK1. For the same compound, the “%Inh” value was 0% with TAOK2; 0% in the assay with TAOK3; 7% with TBK1; 6% with TEC; 6% with TESK1; 3% in the assay with TGFBR1. The “%Inh” value was 0% in the assay on TGFBR2; 67% in the assay with TIE1; 0% with TIE2; 2% in the assay with TLK1; 0% in the assay with TLK2; 95.6% with TNIK. Besides, the “%Inh” value was 42% in the assay on TNK1 and 0% with TNK2.

Turning to `Cl.N#CCc1ccc(Nc2nccc(Nc3ccc(Oc4ccccc4)cc3)n2)cc1` [GW639905], the “%Inh” value was 0% in the assay with STK36; 10% with STK39; 5% in the assay on SYK; 6% with SgK110; 0% in the assay with TAK1; 0% in the assay with TAOK1. The “%Inh” value in the assay with TAOK2 came to 7%; in the assay with TAOK3 it was 0%; with TBK1, 6%; in the assay with TEC, 75%; in the assay on TESK1 it was 56%; in the assay with TGFBR1, 0%. Moreover, the “%Inh” value in the assay with TGFBR2 was found to be 8%; in the assay on TIE1, 2%; in the assay on TIE2, 9%; in the assay with TLK1, 0%; with TLK2, 0%; in the assay with TNIK it was 0%. The “%Inh” value with TNK1 was found to be 59%; in the assay with TNK2 it was 26%.

For `CCNC(=O)/C=C/c1n[nH]c2cc(Sc3ccccc3C(=O)NC)ccc12`, the “%Inh” value in the assay with STK36 was 35%; in the assay with STK39, 0%; with SYK, 20%; in the assay on SgK110, 15%; with TAK1, 26%; in the assay with TAOK1, 0%. For the same compound, the “%Inh” value with TAOK2 was 0%; with TAOK3, 8%; with TBK1, 13%; in the assay with TEC, 0%; with TESK1, 10%; with TGFBR1, 5%. For the same compound, the “%Inh” value came out at 0% with TGFBR2; 59% in the assay on TIE1; 20% in the assay with TIE2; 12% in the assay on TLK1; 0% with TLK2; 57% in the assay on TNIK. The “%Inh” value with TNK1 was found to be 67%; with TNK2, 27%.

With `COC(=O)Nc1nc2ccc(Oc3ccc(CC(=O)Nc4cc(C(F)(F)F)ccc4F)cc3)cc2[nH]1` [GW680903], the “%Inh” value came to 7% with STK36; 0% in the assay on STK39; 0% in the assay on SYK; 0% in the assay with SgK110; 0% in the assay with TAK1; 0% in the assay with TAOK1. The “%Inh” value in the assay on TAOK2 was 0%; in the assay on TAOK3 it was 0%; in the assay on TBK1 it was 4%; in the assay with TEC, 0%; in the assay on TESK1 it was 17%; in the assay with TGFBR1, 17%. The “%Inh” value in the assay on TGFBR2 is given as 0%; with TIE1, 94%; with TIE2 it was 36%; in the assay with TLK1, 14%; with TLK2 it was 0%; in the assay with TNIK it was 0%. Moreover, the entries for the “%Inh” value in the assay with TNK1 and with TNK2 were 0% and 17%, respectively.
